# PubChem BioAssay AID799 (SRMLSC, 2007)
# Hit rate of the full screen: of about 140,000 compounds, about 840 (0.6%) were called active. This is one part of a sample in which actives are shown more often than they occur.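 The calls were made as follows: active = viability gain under doxorubicin at or above a set limit, the compound median plus 3 SD (cut at about 4.7% in these data); inactive = the rest.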
# Assay: protection of MRP-1-high cells against doxorubicin toxicity – H69AR cells, CellTiter-Glo, MRP-1 activator project, primary screen (AID 799);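 also: MRP-1 overexpressing cells given doxorubicin 25 µM after compound pretreatment; 18-22 h compound pretreatment then 72 h with doxorubicin before readout; 0% = doxorubicin-only wells and 100% = vehicle-treated cells without doxorubicin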
# Settings: viability rescue, at 10 µM, stronger effect = higher value
row,Compound,viability increase
1,COc1cccc(/C=N/Nc2ncc(C(F)(F)F)cc2Cl)c1O,-4.98% (inactive)
2,CN1/C(=C\C(=O)c2cccnc2Cl)C(C)(C)c2ccccc21,-0.96% (inactive)
3,C=CCNc1nc(C)nc(OC)n1,0.38% (inactive)
4,Cc1cccc2cc(CN(Cc3cccs3)C(=S)NCc3ccco3)c(=O)[nH]c12,5.98% (active)
5,Cc1cccc(C)c1NC(=O)CSc1ccc([N+](=O)[O-])cn1,-2.01% (inactive)
6,CCn1cc(/C=C2/SC(=S)NC2=O)c(C)n1,-3.74% (inactive)
7,COc1ccc(C)cc1NC(=O)CCC(=O)Nc1nnc(C(F)(F)F)s1,1.24% (inactive)
8,N=c1n(CCc2ccccc2)c2ccccc2n1Cc1ccccc1F,-4.33% (inactive)
9,c1ccc2c(CSCc3nc4ccccc4[nH]3)cccc2c1,-0.17% (inactive)
10,COc1cc(C(=S)NC2CCCCC2)ccc1O,-2.71% (inactive)
11,Cc1ccc(-n2[nH]c(C)c(/C=N/NC(=O)c3cccc([N+](=O)[O-])c3)c2=O)cc1C,-4.06% (inactive)
12,CC1CCN(C(=O)c2ccc(CSc3ccc(Cl)cc3)cc2)CC1,-2.43% (inactive)
13,CC(C)(C)CC(C)(C)NCC(O)COCCOc1ccc(Br)cc1 (stereo not given),-4.69% (inactive)
14,COc1cc(NC(=S)NCCSc2ccc(C)cc2)cc(OC)c1,-3.24% (inactive)
15,C/C(=N\NS(=O)(=O)c1ccc(Cl)cc1)c1ccc(NC(=O)c2ccco2)cc1,-2.49% (inactive)
16,Cc1ccc(C(=O)/C=C/Nc2ccc(S(=O)(=O)Nc3onc(C)c3C)cc2)cc1,-1.44% (inactive)
17,Cc1c(C2=CCN(S(=O)(=O)c3ccc(Cl)cc3)CC2)c2ccccc2n1C,-0.07% (inactive)
18,COc1ccc2nc(NC(=O)[C@@H]3CCCN3C(=O)c3cccs3)sc2c1,-1.42% (inactive)
19,COc1nc(N(C)C)nc(N2CC(=O)N(CCNS(=O)(=O)c3ccc(C)cc3)C2=N)n1,-2.66% (inactive)
20,O=C(NCc1ccco1)C1CCCN(S(=O)(=O)c2cnc[nH]2)C1 (stereo not given),-1.18% (inactive)

row,Compound,viability increase
1,CCN(C(=O)CSc1ncn[nH]1)c1cccc2ccccc12,1.04% (inactive)
2,O=C(NCCNc1ccc([N+](=O)[O-])cc1)c1cccc2c(Br)cccc12,1.47% (inactive)
3,Cc1nnc(-c2ccc(Oc3ccc(C)c(C)c3)c([N+](=O)[O-])c2)o1,-1.23% (inactive)
4,Oc1c(C(c2ccco2)N2CCC3(CC2)OCCO3)sc2ncnn12 (stereo not given),0.05% (inactive)
5,Cn1nccc1CNC(=O)c1ccnn1C,10.8% (active)
6,COc1cccc(/C=N/NC(=O)c2[nH]nc3c2CCc2ccccc2-3)c1O,-0.29% (inactive)
7,Cc1ccccc1NC(=O)CNc1ccccc1N1CCCCC1,-3.04% (inactive)
8,COc1ccc(N2C(=O)C(CC(=O)Nc3ccc(F)cc3)N(CCc3cccs3)C2=O)cc1 (stereo not given),5.39% (active)
9,COc1ccc(CC(=O)Nc2ccc(C(=O)NC(C)(C)C)cc2)cc1,0.14% (inactive)
10,Cc1noc(C)c1C(=O)OCC(=O)/C=C1\N(C)c2ccccc2C1(C)C,-1.22% (inactive)
11,COC(=O)c1onc(-c2c(OC)cc(OC)cc2OC)c1C(=O)OC,1.1% (inactive)
12,COc1nc(NCc2ccc(Cl)cc2)nc(OC)n1,5.12% (active)
13,CCC(=O)N1CCN=C1SCc1ccc(F)cc1,5.28% (active)
14,CC(C)(C)NC(=O)C(=O)NCc1ccncc1,-2.66% (inactive)
15,Cc1cccc(-n2ncc3c(N4CCc5ccccc54)ncnc32)c1,-0.96% (inactive)
16,O=C1[C@@H]2C(Cc3ccc(O)cc3)NC3(C(=O)Nc4ccc(F)cc43)[C@@H]2C(=O)N1c1ccc(F)cc1 (stereo not given in full),5.18% (active)
17,COC(=O)CN1C(=S)N(c2ccccc2)C(=O)C1CC(=O)Nc1ccc(Cl)cc1 (stereo not given),-1.37% (inactive)
18,Cc1cc(C(=O)N/N=C/c2cc([N+](=O)[O-])cc(C)c2O)n[nH]1,5.47% (active)
19,COc1cc2c(cc1/C=C1/NC(=O)N(c3ccccc3)C1=O)OCO2,0.58% (inactive)
20,N#CC1(NC(=O)COc2ccc3oc4ccccc4c3c2)CCCCC1,0% (inactive)

row,Compound,viability increase
1,CCCC(=O)Nc1cccc(NC(=S)NC(=O)C(C)Oc2ccc(Cl)cc2Cl)c1 (stereo not given),-2.06% (inactive)
2,Cc1cc(/C=C2/NC(=O)NC2=O)c(C)n1-c1cccnc1,-1.48% (inactive)
3,C/C(=N/NC(=S)Nc1ccccc1)c1ccc2c(c1)OCO2,7.99% (active)
4,CC1(C)CC(=O)C2=C(C1)N=C1SCCC(=O)N1C2c1ccc(C(F)(F)F)cc1 (stereo not given),9.27% (active)
5,O=C(/C=C/c1ccccc1)Nc1nnc(SCC(=O)c2ccc3ccccc3c2)s1,-5.32% (inactive)
6,COc1ccc(/C=C/C(=O)Nc2c(C)nn(C)c2C)cc1COc1ccc(Br)cc1,7.14% (active)
7,Cc1nnnn1/C(=C\c1ccccc1)C(=O)OCC(=O)N1CC2(C)CC1CC(C)(C)C2 (stereo not given),-4.97% (inactive)
8,CCn1c(SCC(=O)Nc2ccc(C)cc2)nc2nc3c(cc2c1=O)CCCC3,0.07% (inactive)
9,O=C(COC(=O)Cc1ccc(F)cc1)Nc1cc(S(=O)(=O)N2CCOCC2)ccc1N1CCCC1,0.15% (inactive)
10,Cc1[nH]n(-c2ccccc2)c(=O)c1/C=N/NC(=O)c1ccoc1C,-1.54% (inactive)
11,Clc1cccc(CN2COc3c(cc(Cl)c4cccnc34)C2)c1,-5.22% (inactive)
12,CCC1CCCCN1C(=S)Nc1ccc(SC(F)F)cc1 (stereo not given),1.82% (inactive)
13,CC(C)(C)NC(=O)c1cccc(NC(=O)Cc2ccc(Br)cc2)c1,5.31% (active)
14,COc1ccc(OCC(O)CNC(=O)Nc2ccc(Cl)cc2)cc1 (stereo not given),2.65% (inactive)
15,Cc1ccc(C(=O)NC(C)c2ccccc2)cc1Br (stereo not given),2.53% (inactive)
16,Cc1cc(C(=O)OCC(=O)c2c(N)n(C)c(=O)n(C)c2=O)c(C)o1,-2.26% (inactive)
17,Cc1ccccc1-n1c(C)cc(/C=C2\NC(=O)NC2=O)c1C,-4.81% (inactive)
18,O=c1cc(CN2CCN(S(=O)(=O)/C=C/c3ccccc3)CC2)c2ccc(O)cc2o1,-2.59% (inactive)
19,CC(C)(C)c1ccc(C(=O)NCc2nnc(SCC(=O)N3CCCc4ccccc43)n2-c2ccccc2)cc1,-0.43% (inactive)
20,O=C(Cn1nnc(-c2ccccc2)n1)N/N=C/c1ccc(-c2ccc(Cl)cc2)o1,-1.7% (inactive)
